The panel holds about 83,000 compounds, 20% with a hit somewhere; the sample as a whole holds those more often.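 48-hour exposure, single concentration, 96-well plates; percent growth endpoint where 0 means no net growth. Active: below 10.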 A number with no mark means an inactive call. Activity calls are given as the source filed them.

Among the test systems are NCI-H23 lung; NCI-H226 lung; NCI-H322M lung; HOP-62 NSCLC; NCI-H460 lung; HOP-92 NSCLC; NCI-H522 lung; A549/ATCC NSCLC; 786-0 renal; COLO 205 colon; DU-145 prostate; K-562 leukemia; MALME-3M melanoma; MDA-MB-231 breast; RXF 393 renal; SF-268 CNS; SF-295 CNS; SF-539 CNS; UACC-257 melanoma; M14 melanoma.
What all share (assay): NCI-60 one-dose screen, 48 h (100 = growth as untreated, 0 = no growth, -100 = all killed)
Common to all, as to conditions: 10 µM unless noted

For `CNS(=O)(=O)c1cccc(-c2ccc3c4c(n(C)c(=O)c3c2)-c2ccccc2C4=O)c1`, the growth with NCI-H23 lung is 43.9%; in the assay on NCI-H226 lung, 33.1%; in the assay with NCI-H322M lung, 92.8%; in the assay on HOP-62 NSCLC, 22.2%; with NCI-H460 lung, 7.51% (active); in the assay with HOP-92 NSCLC, 61.2%. Moreover, the growth with NCI-H522 lung was 49.3%; in the assay with A549/ATCC NSCLC, 24%; in the assay with 786-0 renal, 25.3%; with COLO 205 colon, 66.5%; in the assay with DU-145 prostate, 20.7%; in the assay on K-562 leukemia, 41.3%. In addition, the growth is 55% in the assay on MALME-3M melanoma; 87.1% in the assay on MDA-MB-231 breast; 96.5% in the assay with RXF 393 renal; 58.6% in the assay on SF-268 CNS; 24.1% in the assay on SF-295 CNS; 53.8% with SF-539 CNS. In addition, the growth with UACC-257 melanoma is 96.3%; in the assay on M14 melanoma it was 60.1%.
Consider `COc1cc(C2=NN(C(C)=O)C(c3cccc(Nc4ccnc5cc(C(F)(F)F)ccc45)c3)C2)cc(OC)c1OC` (stereo not given), for which the growth was 62.8% with NCI-H23 lung; 66.5% in the assay on NCI-H226 lung; 68.3% with NCI-H322M lung; 63.9% in the assay on HOP-62 NSCLC; 57.6% in the assay with NCI-H460 lung; 25.3% in the assay on HOP-92 NSCLC. The growth in the assay on NCI-H522 lung is 55.7%; in the assay with A549/ATCC NSCLC, 53.1%; in the assay with 786-0 renal, 58.8%; in the assay on COLO 205 colon, 50.3%; in the assay with DU-145 prostate it was 55%; with K-562 leukemia it was 36.8%. In addition, the growth in the assay with MALME-3M melanoma was 78.9%; in the assay on MDA-MB-231 breast, 66.1%; in the assay on RXF 393 renal, 55.3%; in the assay with SF-268 CNS, 52.6%; with SF-295 CNS, 53.8%; in the assay with SF-539 CNS, 76.6%. Further, the figures for the growth with UACC-257 melanoma and with M14 melanoma were 79% and 29.7%, respectively.
Regarding `N#Cc1c(-c2ccc(Cl)cc2)cc(-c2cc3ccccc3o2)nc1SCC(=O)c1ccc(Cl)cc1`, the growth was 91.7% with NCI-H23 lung; 102% with NCI-H226 lung; 104% with NCI-H322M lung; 91.4% with HOP-62 NSCLC; 107% in the assay on NCI-H460 lung; 83.7% with HOP-92 NSCLC. Also, the growth is 97.5% in the assay with NCI-H522 lung; 111% with A549/ATCC NSCLC; 97.2% in the assay on 786-0 renal; 106% in the assay on COLO 205 colon; 121% with DU-145 prostate; 118% in the assay on K-562 leukemia. Further, the growth in the assay on MALME-3M melanoma was 90.6%; in the assay on MDA-MB-231 breast, 95.5%; in the assay on RXF 393 renal, 116%; in the assay on SF-268 CNS it was 99.3%; in the assay with SF-295 CNS, 90.1%; in the assay on SF-539 CNS it was 112%. In addition, the growth in the assay on UACC-257 melanoma is 112%; in the assay with M14 melanoma it was 96.9%.
As to `CCC1=C[C@H]2CN(CCc3c([nH]c4ccccc34)[C@@](C(=O)OC)(c3cc4c(cc3OC)N(C)[C@H]3[C@@](O)(C(=O)OC)[C@H](OC(C)=O)[C@]5(CC)[C@@H]6C[C@@H]6CN6CC[C@]43[C@@H]65)C2)C1`, the growth with NCI-H23 lung was 44%; in the assay on NCI-H226 lung, 47.9%; in the assay with NCI-H322M lung it was 66.1%; in the assay on HOP-62 NSCLC, 10.7%; in the assay with NCI-H460 lung, 5.3% (active); in the assay on HOP-92 NSCLC it was -7.42% (active). The growth was -29% (active) in the assay on NCI-H522 lung; 17.7% in the assay on A549/ATCC NSCLC; 12.6% in the assay with 786-0 renal; -43.5% (active) in the assay on COLO 205 colon; 18.3% in the assay with DU-145 prostate; 2.96% (active) in the assay with K-562 leukemia. For the same molecule, the growth in the assay on MALME-3M melanoma is 37.3%; with MDA-MB-231 breast, -21.9% (active); in the assay with RXF 393 renal it was 47.6%; in the assay with SF-268 CNS, 7.66% (active); in the assay with SF-295 CNS it was 11.1%; in the assay on SF-539 CNS, -13.3% (active). In addition, the growth is 55.1% in the assay on UACC-257 melanoma and -32% (active) in the assay on M14 melanoma.
`NC[C@@H]1CCN(c2cc3c(cc2F)c(=O)n(N)c(=O)n3Cc2ccc(-c3ccccc3)cc2)C1`: the growth with NCI-H23 lung was 87.2%; in the assay on NCI-H226 lung, 91.1%; in the assay with NCI-H322M lung, 96.8%; in the assay on HOP-62 NSCLC, 77.4%; in the assay with NCI-H460 lung, 99.7%; with HOP-92 NSCLC, 73.6%. Moreover, the growth in the assay on NCI-H522 lung was 68.8%; in the assay with A549/ATCC NSCLC it was 89.6%; in the assay on 786-0 renal, 66.2%; in the assay on COLO 205 colon, 88.6%; with DU-145 prostate it was 102%; in the assay on K-562 leukemia, -44% (active). Further, the growth in the assay on MALME-3M melanoma was 121%; in the assay with MDA-MB-231 breast, 89.7%; in the assay on RXF 393 renal, 74.7%; with SF-268 CNS it was 83.1%; in the assay on SF-295 CNS it was 96.5%; with SF-539 CNS, 90%. Besides, the growth in the assay with UACC-257 melanoma was 112%; in the assay on M14 melanoma, 68.8%.
Consider `COc1ccc2nc3nc4ccc[nH]c4cc3c2c1`, for which the growth was 73.9% in the assay with NCI-H23 lung; 91.6% with NCI-H226 lung; 87.6% in the assay with NCI-H322M lung; 87.9% in the assay with HOP-62 NSCLC; 73.7% with NCI-H460 lung; 122% in the assay on HOP-92 NSCLC. Besides, the growth was 84.4% in the assay on NCI-H522 lung; 91.2% in the assay on A549/ATCC NSCLC; 86.2% in the assay on 786-0 renal; 97.9% with COLO 205 colon; 88.3% in the assay with DU-145 prostate; 99.6% with K-562 leukemia. For the same molecule, the growth with MALME-3M melanoma was 90%; with MDA-MB-231 breast, 98%; with RXF 393 renal it was 101%; in the assay with SF-268 CNS, 84.5%; in the assay with SF-295 CNS, 112%; in the assay on SF-539 CNS, 94%. The growth was 115% in the assay with UACC-257 melanoma and 101% in the assay with M14 melanoma.
Turning to `CCc1n(Cc2ccc3ccccc3c2)c2ccccc2[n+]1Cc1ccc2ccccc2c1`, the growth in the assay with NCI-H23 lung was 28.8%; with NCI-H226 lung it was 64.9%; with NCI-H322M lung it was 90.7%; with HOP-62 NSCLC it was 81.3%; in the assay on NCI-H460 lung it was 53.6%; with HOP-92 NSCLC, 21.8%. The growth in the assay with NCI-H522 lung is 12.1%; with A549/ATCC NSCLC, 74.2%; in the assay on 786-0 renal, 89%; in the assay with COLO 205 colon, 25%; in the assay on DU-145 prostate it was 67.7%; with K-562 leukemia, 35.3%. For the same molecule, the growth was 54.1% in the assay on MALME-3M melanoma; 60.3% in the assay with MDA-MB-231 breast; 94.1% in the assay with RXF 393 renal; 64.7% with SF-268 CNS; 93.3% in the assay with SF-295 CNS; 68.8% in the assay on SF-539 CNS. Further, the values for the growth in the assay on UACC-257 melanoma and with M14 melanoma were 59% and 48.7%, respectively.

These data come from PubChem BioAssay (NCI).
